Results on five compounds are retold here after PubChem BioAssay.

Records with an inconclusive call do not appear. Active and inactive are the calls of the source.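 Rule for the calls, unless noted: active = response below a set limit, under 55% cells CD8-positive and vesicle-bound, and CD8 cells' 90th-percentile brightness under 279; inactive = the rest.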

Test [1] in a line: rapamycin-like changes in RPL19A-GFP expression – cell-based, S. cerevisiae, multiplex flow cytometry, primary screen (AID 1862; in the data active = percent of DMSO control GFP below about 86%;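 note: lower values mimic rapamycin by blocking the RPL19A rise seen in DMSO cells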). The conditions noted are these: S. cerevisiae RPL19A-GFP strain, flow cytometry fluorescence, 3 h; at 10 µM; stronger effect = lower value. For orientation: A flow cytometer gives signals particle by particle.
Test [2] in a line: TOR pathway GLN3 branch reporter MEP2-GFP changes – S. cerevisiae, multiplex flow cytometry, primary screen (AID 1867;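 active = GFP response, as percent of the DMSO control, above the screen-wide mean plus 3 SD, about 139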;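 note: median GFP channel fluorescence of barcode-gated MEP2-GFP cells measured by flow cytometry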). The conditions noted are these: S. cerevisiae MEP2-GFP strain, 3 h, at 10 µM, stronger effect = higher value, 100% means same as DMSO wells.
Test [3] is described as follows: TOR pathway RTG branch CIT2 reporter changes – S. cerevisiae, GFP fusion, multiplex flow cytometry, primary screen (AID 1870;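 active = percent response above a set limit, the screen-wide mean plus 3 SD, cut at about 130% in these data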;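 note: barcoded CIT2-GFP strain pooled with four other GFP strains with rapamycin as positive control; median GFP fluorescence per well over plate mean of DMSO wells so 100% = DMSO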). The conditions noted are these: S. cerevisiae CIT2-GFP expression, 3 h, at 10 µM, stronger effect = higher value.
Test [4] in a line: TOR pathway LAP4-GFP level changes – S. cerevisiae, multiplex flow cytometry, primary screen (AID 1873;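 active = GFP signal, as percent of the solvent control, above the screen mean plus 3 SD, about 149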). The conditions noted are these: S. cerevisiae LAP4-GFP expression, 3 h, at 10 µM, stronger effect = higher value.
Test [5] is described as follows: yeast AGP1-GFP level changes, GLN3 branch – cell-based, multiplex flow cytometry, S. cerevisiae, primary screen (AID 1887;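 active = GFP signal above the screen-wide mean plus 3 SD, that is over about 124.5% of the solvent control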;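 note: AGP1-GFP fusion strain of S. cerevisiae within a five-strain barcoded multiplex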). To be noted: 3 h, at 10 µM, stronger effect = higher value.
Test [6] in a line: reduced mouse 2C T cell binding to pMHC/ICAM-1 vesicles – MLPCN validation set, flow cytometry, LFA-1/ICAM-1 modulator project, pilot screen (AID 2523).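 For vesicle binding response: mean PE anti-B7-1 fluorescence of CD8+ cells relative to row control; 100% = QL9-loaded vesicles with DMSO vehicle in the same plate row.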 To be noted: 2C mouse CD8+ T cells, at 7 µM, stronger effect = lower value; double positive events: measured here: CD8+/vesicle+ event percentage.
The target of test [7] is Integrin beta-1 (Homo sapiens) + Integrin alpha-4 (Homo sapiens) (UniProt P13612+P05556). Nature of the test: alpha4beta1 integrin LIBS antibody binding reduction – U937 cells, HUTS-21 mAb, flow cytometry, validation set, VLA-4 allosteric modulator project, pilot screen (AID 2674;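 active = inhibition above 50%, about 3 SD of the validation set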;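 note: antibody binding induced by the VLA-4 ligand LDV present at three times its Kd; 0% = LDV ligand with antibody and no compound and 100% = antibody without LDV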). To be noted: HUTS-21 LIBS mAb binding, at 6.7 µM, stronger effect = higher value, binding induced by LDV ligand.
Sequence of Integrin beta-1 (Homo sapiens) + Integrin alpha-4 (Homo sapiens) (P05556 whole entry, looked up): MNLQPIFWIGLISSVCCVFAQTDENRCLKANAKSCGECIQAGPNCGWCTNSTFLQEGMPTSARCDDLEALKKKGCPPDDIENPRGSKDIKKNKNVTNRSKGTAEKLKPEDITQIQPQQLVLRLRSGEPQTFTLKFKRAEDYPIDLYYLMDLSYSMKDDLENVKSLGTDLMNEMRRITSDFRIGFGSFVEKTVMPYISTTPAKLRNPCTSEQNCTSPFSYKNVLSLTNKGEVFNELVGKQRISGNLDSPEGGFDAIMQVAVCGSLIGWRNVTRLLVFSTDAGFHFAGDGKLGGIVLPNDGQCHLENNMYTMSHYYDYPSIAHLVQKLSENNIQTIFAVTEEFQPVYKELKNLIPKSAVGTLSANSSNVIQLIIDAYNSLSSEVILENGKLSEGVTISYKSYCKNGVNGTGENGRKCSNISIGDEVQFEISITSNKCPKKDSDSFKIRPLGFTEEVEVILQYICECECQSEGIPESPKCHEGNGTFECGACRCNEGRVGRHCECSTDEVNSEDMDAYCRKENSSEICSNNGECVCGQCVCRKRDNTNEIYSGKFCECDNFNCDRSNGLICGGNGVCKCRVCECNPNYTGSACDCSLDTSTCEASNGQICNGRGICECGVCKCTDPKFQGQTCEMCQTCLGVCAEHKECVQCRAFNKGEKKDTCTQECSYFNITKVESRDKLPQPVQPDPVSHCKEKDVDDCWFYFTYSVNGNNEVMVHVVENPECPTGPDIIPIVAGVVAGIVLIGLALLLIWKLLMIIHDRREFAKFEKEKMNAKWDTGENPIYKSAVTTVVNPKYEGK
Sequence of Integrin beta-1 (Homo sapiens) + Integrin alpha-4 (Homo sapiens) (P13612 whole entry, looked up): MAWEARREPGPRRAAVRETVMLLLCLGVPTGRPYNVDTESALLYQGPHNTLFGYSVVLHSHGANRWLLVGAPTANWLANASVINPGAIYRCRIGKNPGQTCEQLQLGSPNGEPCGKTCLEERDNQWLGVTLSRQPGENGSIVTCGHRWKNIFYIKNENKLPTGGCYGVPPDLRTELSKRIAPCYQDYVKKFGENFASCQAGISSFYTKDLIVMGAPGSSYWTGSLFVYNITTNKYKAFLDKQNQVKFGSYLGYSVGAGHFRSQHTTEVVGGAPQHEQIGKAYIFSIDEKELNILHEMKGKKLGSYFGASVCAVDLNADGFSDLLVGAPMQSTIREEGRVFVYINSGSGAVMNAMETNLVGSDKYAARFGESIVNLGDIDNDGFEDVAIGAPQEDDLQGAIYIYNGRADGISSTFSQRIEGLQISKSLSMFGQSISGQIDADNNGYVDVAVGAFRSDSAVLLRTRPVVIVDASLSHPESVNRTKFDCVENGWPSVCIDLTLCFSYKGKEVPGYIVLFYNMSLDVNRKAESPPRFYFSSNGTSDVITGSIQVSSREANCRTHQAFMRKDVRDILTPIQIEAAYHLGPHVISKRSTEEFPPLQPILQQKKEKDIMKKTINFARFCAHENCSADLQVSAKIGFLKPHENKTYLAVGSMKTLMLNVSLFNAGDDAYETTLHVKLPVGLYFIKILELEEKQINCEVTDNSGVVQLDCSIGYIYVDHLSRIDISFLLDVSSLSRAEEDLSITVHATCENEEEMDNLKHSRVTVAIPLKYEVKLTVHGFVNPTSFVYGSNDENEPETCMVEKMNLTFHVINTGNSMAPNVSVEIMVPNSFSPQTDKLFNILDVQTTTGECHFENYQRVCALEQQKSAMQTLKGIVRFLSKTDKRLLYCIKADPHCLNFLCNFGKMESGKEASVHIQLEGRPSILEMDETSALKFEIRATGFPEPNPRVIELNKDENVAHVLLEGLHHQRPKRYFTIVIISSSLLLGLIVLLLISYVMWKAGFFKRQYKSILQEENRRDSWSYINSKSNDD

The nature of test [8]: calorie-restriction mimetic ROS inhibitors, yeast – validation compound set, pilot screen (AID 2706;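 active = superoxide response below 65% of plate, a cut near 3 SD across the whole screen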;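 note: yeast exposed to compound for one week at 30 degrees C before staining; 100% = mean of all compound wells on the same plate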). The conditions noted are these: S. cerevisiae aging, superoxide DHE fluorescence; at 10 µM, stronger effect = lower value.
In test [9] the target is Beta-adrenergic receptor kinase 1 (Homo sapiens) (UniProt P25098). Nature of the test: GRK2 binders displacing RNA aptamer, biochemical, validation, human GRK2, bead flow cytometry (AID 488806;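 active = aptamer binding inhibition above 30%, about 3 SD of noise from non-fluorescent compounds; inactive = inhibition at or below 30%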). To be noted: bead-bound GRK2, FAM-aptamer displacement, at 10 µM, stronger effect = higher value.
Sequence of Beta-adrenergic receptor kinase 1 (Homo sapiens) (P25098 whole entry, looked up): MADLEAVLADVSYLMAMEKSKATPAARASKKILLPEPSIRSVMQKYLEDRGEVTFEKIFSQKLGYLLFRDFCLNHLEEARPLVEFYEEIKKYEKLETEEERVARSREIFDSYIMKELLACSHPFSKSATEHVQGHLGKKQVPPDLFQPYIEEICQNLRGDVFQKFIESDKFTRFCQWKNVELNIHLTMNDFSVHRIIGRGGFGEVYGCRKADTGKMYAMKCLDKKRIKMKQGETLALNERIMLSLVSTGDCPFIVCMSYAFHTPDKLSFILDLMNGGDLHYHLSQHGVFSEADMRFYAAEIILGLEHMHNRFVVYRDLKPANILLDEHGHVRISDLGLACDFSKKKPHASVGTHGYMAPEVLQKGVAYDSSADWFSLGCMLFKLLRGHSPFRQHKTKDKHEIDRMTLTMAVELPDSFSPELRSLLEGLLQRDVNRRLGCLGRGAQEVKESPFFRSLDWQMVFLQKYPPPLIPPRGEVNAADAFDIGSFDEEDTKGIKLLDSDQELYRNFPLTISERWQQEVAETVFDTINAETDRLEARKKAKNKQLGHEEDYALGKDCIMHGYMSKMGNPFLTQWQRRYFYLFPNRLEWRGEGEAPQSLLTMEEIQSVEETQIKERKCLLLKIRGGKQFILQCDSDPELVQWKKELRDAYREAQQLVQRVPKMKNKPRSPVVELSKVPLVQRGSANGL
Test [10] deals with AP-2 complex subunit beta (Homo sapiens) (UniProt P63010). Nature of the test: beta-arrestin/AP2 interaction blockers – biochemical, validation set, GST-AP2 beads, flow cytometry, pilot screen (AID 504541;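 active = inhibition above 54%, about 3 SD of non-fluorescent compounds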;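 note: AP2 carries R879A mutation and is captured from E. coli lysate; bead-bound FITC arrestin peptide fluorescence measuring arrestin peptide binding to AP2; 0% = DMSO wells and 100% = excess unlabeled arrestin peptide control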). To be noted: FITC arrestin peptide, at 10 µM, stronger effect = higher value, AP2 beta2 appendage fragment, R879A mutant.
Sequence of AP-2 complex subunit beta (Homo sapiens) (P63010 whole entry, looked up, the tested form may be a part, one chain of several): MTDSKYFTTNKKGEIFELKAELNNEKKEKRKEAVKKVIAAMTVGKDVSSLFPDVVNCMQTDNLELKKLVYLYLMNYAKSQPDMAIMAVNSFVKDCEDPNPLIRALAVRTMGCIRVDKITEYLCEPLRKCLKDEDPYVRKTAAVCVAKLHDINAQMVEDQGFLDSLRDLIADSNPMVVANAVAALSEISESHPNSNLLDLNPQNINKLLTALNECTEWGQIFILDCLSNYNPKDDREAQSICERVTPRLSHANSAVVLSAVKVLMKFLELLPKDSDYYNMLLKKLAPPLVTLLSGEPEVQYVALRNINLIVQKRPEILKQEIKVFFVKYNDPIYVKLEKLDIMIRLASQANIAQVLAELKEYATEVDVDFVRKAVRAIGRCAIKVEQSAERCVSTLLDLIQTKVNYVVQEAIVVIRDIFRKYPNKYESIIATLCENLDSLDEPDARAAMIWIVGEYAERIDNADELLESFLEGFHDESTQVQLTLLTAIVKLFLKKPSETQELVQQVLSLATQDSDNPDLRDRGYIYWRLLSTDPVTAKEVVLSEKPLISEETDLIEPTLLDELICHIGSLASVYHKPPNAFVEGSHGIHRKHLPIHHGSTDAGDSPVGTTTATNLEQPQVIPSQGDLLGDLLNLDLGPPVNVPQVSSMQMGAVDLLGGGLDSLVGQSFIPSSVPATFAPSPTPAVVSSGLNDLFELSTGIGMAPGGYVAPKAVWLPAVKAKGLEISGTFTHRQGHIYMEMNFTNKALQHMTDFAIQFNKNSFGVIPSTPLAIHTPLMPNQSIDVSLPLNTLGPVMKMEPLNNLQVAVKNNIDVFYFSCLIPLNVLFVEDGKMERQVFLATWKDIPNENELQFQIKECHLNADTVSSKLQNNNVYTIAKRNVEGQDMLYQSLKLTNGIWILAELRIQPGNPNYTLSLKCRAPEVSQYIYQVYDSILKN
A short description of test [11]: cytosolic pH regulators acting via V-ATPase – S. cerevisiae, pHLuorin, HTS validation (AID 504600; in the data active = response above about 15%;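 note: plate controls were DMSO for no effect and reference compound for full effect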). The conditions noted are these: V-ATPase proton transport, at 10 µM, stronger effect = higher value.
Test [12] has as its system anti-desmoglein-3 scFv antibody binding to human DSG3. Nature of the test: blockers of pathogenic pemphigus antibody–desmoglein-3 binding – biochemical, validation compound set, bead-based, flow cytometry, pilot screen (AID 588368;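 active = binding below the plate cutoff, the plate median minus 3 SD, with a reading above zero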;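 note: signal is the median channel fluorescence of bead-bound GFP antibody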). The conditions noted are these: Protein G beads, DSG3-Fc, scFv-GFP binding, at 10 µM, stronger effect = lower value.
Test [13] can be described thus: Nile Red efflux blockade in pump-expressing yeast – validation compound set, multiplex, phenotypic, pilot screen (AID 588506;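 active = efflux inhibition above 0.42, the validation set average plus 4 SD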;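 note: Nile Red retained in cells so higher fluorescence means more efflux inhibition; 0 = negative control wells and 1 = enniatin B 25 µM full block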). The conditions noted are these: S. cerevisiae pump-expressing triplex, Nile Red efflux flow cytometry; at 10 µM; stronger effect = higher value; the pumps come from Candida albicans.
Test [14] addresses ATP-binding cassette sub-family B member 6 (Homo sapiens) (UniProt Q9NP58). Nature of the test: blockers of ABCB6-driven porphyrin uptake – K562-ABCB6 cells, flow cytometry, validation set, pilot screen (AID 588550;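 active = inhibition above the screen-wide mean plus 3 SD, about 51%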;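 note: 0% = DMSO wells and 100% = benzethonium chloride 70 µM positive control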). To be noted: K562-ABCB6 porphyrin accumulation, 1 h, at 10 µM, stronger effect = higher value.
The nature of test [15]: AML differentiation inducers, ER-HoxA9 marrow cells – cell-based, GFP/MAC1 double positive, flow cytometry, validation set, primary screen (AID 588685;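 active = differentiation response of at least 50%, scaled between solvent and reference control, from cells with both markers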;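 note: compound exposure lasts four days before antibody staining and flow analysis; 0% = DMSO wells and 100% = 5 µM fulvestrant positive control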). The conditions noted are these: stronger effect = higher value, normalized: vehicle 0, fulvestrant 100.

Sequence of ATP-binding cassette sub-family B member 6 (Homo sapiens) (Q9NP58 whole entry, looked up): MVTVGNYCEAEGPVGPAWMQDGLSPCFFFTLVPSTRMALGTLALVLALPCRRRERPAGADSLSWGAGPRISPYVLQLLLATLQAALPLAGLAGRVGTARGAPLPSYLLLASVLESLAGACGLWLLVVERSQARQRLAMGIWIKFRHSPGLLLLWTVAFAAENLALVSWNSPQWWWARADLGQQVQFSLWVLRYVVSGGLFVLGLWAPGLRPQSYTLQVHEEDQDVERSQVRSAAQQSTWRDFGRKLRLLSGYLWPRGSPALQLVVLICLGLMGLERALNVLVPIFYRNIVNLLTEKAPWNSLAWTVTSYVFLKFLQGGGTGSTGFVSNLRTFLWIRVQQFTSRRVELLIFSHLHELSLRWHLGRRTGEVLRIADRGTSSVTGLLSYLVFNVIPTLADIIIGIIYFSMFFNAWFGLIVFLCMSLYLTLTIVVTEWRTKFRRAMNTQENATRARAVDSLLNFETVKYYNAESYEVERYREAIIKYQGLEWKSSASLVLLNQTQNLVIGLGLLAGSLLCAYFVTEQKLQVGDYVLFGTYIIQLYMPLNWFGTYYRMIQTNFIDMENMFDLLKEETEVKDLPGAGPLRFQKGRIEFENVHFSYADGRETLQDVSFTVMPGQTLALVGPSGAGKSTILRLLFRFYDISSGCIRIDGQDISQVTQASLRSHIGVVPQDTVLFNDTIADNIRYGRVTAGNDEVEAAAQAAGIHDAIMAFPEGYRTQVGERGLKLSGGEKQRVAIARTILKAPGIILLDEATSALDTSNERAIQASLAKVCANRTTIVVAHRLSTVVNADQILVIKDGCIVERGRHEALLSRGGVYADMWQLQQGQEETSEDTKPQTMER

Usually inhibition stands for the relative decrease from the control value, in per cent. Take `CC[N+](C)(CC)CCOC(=O)C(O)(c1ccccc1)C1CCCCC1` (stereo not given): the percent of DMSO control GFP in [1] was 101% (inactive). For the same compound, the GFP response vs DMSO in test [2] is 103% (inactive); in test [4] it was 105% (inactive). For the same compound, the percent response of DMSO control in test [3] was 105% (inactive). The GFP response, % of DMSO in [5] was 103% (inactive). The compound further yielded a double positive events in [6] of 57.8%. Besides, the vesicle binding response in test [6] was 175% (inactive). The inhibition is -32.9% (inactive) in test [7], -1.88% (inactive) in test [10] and -1% (inactive) in test [14]. Moreover, the superoxide response (% of plate) in test [8] is 102% (inactive). The aptamer binding inhibition in test [9] was -3% (inactive). Besides, the response in test [11] is 6.06% (inactive). The binding (% of control) in test [12] is 98.5% (inactive). Besides, the efflux inhibition (fraction of control) in test [13] was -0.01 (inactive). Moreover, in test [15], the differentiation response is 0% (inactive).
Regarding `CN1CCC(OC(c2ccccc2)c2ccccc2)CC1`, the percent of DMSO control GFP in [1] is 104% (inactive). Further, the GFP response vs DMSO in [2] and in test [4] was 105% (inactive) throughout. Moreover, the percent response of DMSO control in [3] is 104% (inactive). The GFP response, % of DMSO in [5] was 104% (inactive). The compound also gave a double positive events in test [6] of 66.3%. In addition, the vesicle binding response in test [6] was 186% (inactive). For the same compound, the inhibition in test [7] is 7.22% (inactive); in test [10], -2.62% (inactive); in [14], 9% (inactive). Besides, in test [8], the superoxide response (% of plate) was 95.8% (inactive). Also, the aptamer binding inhibition in test [9] is 3% (inactive). Further, the response in test [11] was 1.48% (inactive). Besides, the binding (% of control) in test [12] was 102% (inactive). In addition, in [13], the efflux inhibition (fraction of control) is 0.03 (inactive). In addition, the differentiation response in test [15] is 4.64% (inactive).
In the case of `COC(=O)c1ccccc1OCCOCCOc1cccc2ccc(C)nc12`, the percent of DMSO control GFP in test [1] was 106% (inactive). For the same compound, the GFP response vs DMSO was 103% (inactive) in [2] and 90.3% (inactive) in test [4]. In addition, the percent response of DMSO control in test [3] was 99.8% (inactive). The GFP response, % of DMSO in test [5] was 100% (inactive). This compound also displayed a double positive events in test [6] of 49.8%. Further, the vesicle binding response in test [6] is 145% (inactive). Further, the inhibition in [7] is 14.7% (inactive); in test [10] it was -2.13% (inactive); in test [14], 9% (inactive). Moreover, the superoxide response (% of plate) in test [8] was 116% (inactive). Moreover, the aptamer binding inhibition in test [9] was 2% (inactive). Moreover, the response in test [11] was 4.14% (inactive). Moreover, the binding (% of control) in [12] is 103% (inactive). Further, the efflux inhibition (fraction of control) in [13] was -0.05 (inactive). In test [15], the differentiation response was -13.1% (inactive).
In the case of `CNCCC=C1c2ccccc2CCc2ccccc21`, in test [1], the percent of DMSO control GFP is 100% (inactive). The values for the GFP response vs DMSO in [2] and in test [4] were 98.9% (inactive) and 97.4% (inactive), respectively. Also, the percent response of DMSO control in test [3] is 110% (inactive). The GFP response, % of DMSO in test [5] was 102% (inactive). The double positive events in [6] amounted to 49.9%. Besides, the vesicle binding response in test [6] is 151% (inactive). Moreover, the results for the inhibition in [7], in [10] and in [14] were 21.2% (inactive), -0.2% (inactive) and 11% (inactive), respectively. For the same compound, the superoxide response (% of plate) in [8] is 110% (inactive). For the same compound, in test [9], the aptamer binding inhibition was 0% (inactive). In addition, the response in test [11] is 4.21% (inactive). Besides, in [12], the binding (% of control) is 100% (inactive). Moreover, in [13], the efflux inhibition (fraction of control) is -0.12 (inactive). The differentiation response in test [15] is -13.1% (inactive).
For `CCCN(CCC)S(=O)(=O)c1ccc(C(=O)O)cc1`, in [1], the percent of DMSO control GFP was 101% (inactive). For the same compound, the figures for the GFP response vs DMSO in [2] and in test [4] were 107% (inactive) and 124% (inactive), respectively. Besides, the percent response of DMSO control in test [3] is 96.9% (inactive). The GFP response, % of DMSO in test [5] was 104% (inactive). This compound had a double positive events in test [6] of 56.2%. The vesicle binding response in test [6] was 170% (inactive). The inhibition in test [7] was 1.62% (inactive); in test [10], -3.49% (inactive); in [14] it was 4% (inactive). Besides, the superoxide response (% of plate) in [8] is 104% (inactive). For the same compound, the aptamer binding inhibition in test [9] was 1% (inactive). The response in [11] was 0.87% (inactive). Besides, the binding (% of control) in test [12] is 99.3% (inactive). Moreover, the efflux inhibition (fraction of control) in [13] is -0.05 (inactive). Further, in test [15], the differentiation response is -24.4% (inactive).
